High-throughput results from PubChem.
Only some compounds are listed: those with a hit (about 3% of all), similar ones and a draw of the others.
Tau FP inhib: tau fibrillization inhibition (FP). K18 P301L tau heparin fibrillization, Alexa594 FP, 6 h. Potency, µM (titrated, usually from 57.7 µM), for the others: at the highest dose activity, negative = inhibition, hits mostly inhibitors. 0.39% of 280,000 active; further: nearly all actives have a fitted effect of over 55% in size
Target sequence (P10636 561-689 P618L limits assumed): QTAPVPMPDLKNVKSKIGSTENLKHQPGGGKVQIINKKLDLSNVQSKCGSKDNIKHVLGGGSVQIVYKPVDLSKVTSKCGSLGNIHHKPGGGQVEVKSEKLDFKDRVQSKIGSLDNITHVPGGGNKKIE
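K18 P301L tau (15 uM unlabeled/0.24 uM Alexa 594-labeled, final) + compound + heparin 20 uM final; 100 mM NaOAc pH 7; 6 hr 37 C; ThT 30 uM final added, 1 hr RT; FP ex 555/em 632 nm.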
Tau ThT inhib: blocks human tau fibril formation measured by thioflavin T | recombinant tau K18 P301L, heparin-induced fibrillization, ThT fluorescence | Potency, µM (doses to about 57.4 µM), inactives show top-dose activity, negative = inhibition, usual class: inhibitors | 2.1% of 270,000 active; further: nearly all actives have a fitted effect of over 55% in size
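K18 P301L tau (15 uM + 0.24 uM Alexa 594-tagged), heparin 20 uM, NaOAc pH 7, 6 h 37 C; ThT 30 uM, 1 h RT, ex 450/em 510 nm.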
TRb SRC2 PPI: disrupts binding of human TR beta to SRC2; P10828; TRbeta-SRC2 peptide binding, fluorescence polarization; receptor liganded with 1 µM T3; Potency, µM (titrated, usually from 106 µM), for the others: top-dose activity change, negative = inhibition, actives largely listed as inhibitors; 0.065% of 280,000 active; AID 1469;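 further: plate controls were bound peptide for no effect and peptide without receptor for full effect; nearly all actives have a fitted effect of over 50% in size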
Target sequence (P10828 whole entry, looked up): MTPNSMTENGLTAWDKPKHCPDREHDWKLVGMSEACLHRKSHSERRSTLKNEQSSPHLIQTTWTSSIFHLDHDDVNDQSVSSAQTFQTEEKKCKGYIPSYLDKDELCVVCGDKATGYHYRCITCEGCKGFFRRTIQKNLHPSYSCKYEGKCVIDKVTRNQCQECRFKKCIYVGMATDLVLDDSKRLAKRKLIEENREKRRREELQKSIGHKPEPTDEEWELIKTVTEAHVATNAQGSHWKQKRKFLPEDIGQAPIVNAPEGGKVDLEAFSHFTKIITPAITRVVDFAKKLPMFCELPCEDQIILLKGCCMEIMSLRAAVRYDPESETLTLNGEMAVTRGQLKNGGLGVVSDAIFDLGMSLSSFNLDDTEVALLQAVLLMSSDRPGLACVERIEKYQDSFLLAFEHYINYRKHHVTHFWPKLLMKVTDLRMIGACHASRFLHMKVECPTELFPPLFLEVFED
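Each compound concentration gave % activity, normalized to unbound and bound Texas Red SRC2 controls, from polarization read after 5 hr ambient incubation with T3-loaded human TRb LBD.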
Tau fluor counter: counter-screen for tau fibril formation inhibitors. tau K18 P301L (four-repeat tau fragment) Alexa594 fluorescence, heparin fibrillization. Potency, µM (titrated, usually from 57.7 µM), for inactives: at the highest dose activity change, negative = decrease. 0.93% of 280,000 active. AID 1463; further: nearly all actives have a fitted effect of over 55% in size
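Human K18 P301L tau (15 uM unlabeled plus 0.24 uM Alexa 594-labeled, final) in 100 mM sodium acetate pH 7 was mixed with compound and 20 uM heparin and incubated 6 hr at 37 C.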
TR SRC2 fluor cs: counter-screen for TRb-SRC2 inhibitors: fluorescence interference; Potency, µM (titrated, usually from 106 µM), without a hit: at the top dose fluorescence change, negative = quenching; TRb/SRC2 Texas Red total fluorescence interference; 0.29% of 280,000 active; AID 1479; active means well fitted curve in either direction with a large enough effect; inconclusive means small, poorly fitted or top-dose-only effect
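Flags fluorescent or light-absorbing compounds by total fluorescence, S + 2P, at 555 nm excitation and 632 nm emission. Mixture: 20 nM Texas Red SRC2 peptide, 0.6 uM human TRb LBD, 1 uM T3, 5% DMSO; compound exposure 5 h at ambient temperature.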
* = called active by the depositor; ? = inconclusive; nt = no result given; [ ] = another dose, or the depositor's remark. Unless noted, the call rests on the fitted dose curve; in most records, active means well fitted curve in the direction sought with a large enough effect; inconclusive means small, poorly fitted or top-dose-only effect, or another doubt; inactive means no such curve, though single readings can be large; an effect the other way counts as inactive or inconclusive. Unless noted, on the % scale 0 is the no-effect control and ±100 the full control effect; potency means the concentration at half of the fitted maximal effect.

SMILES | Tau FP inhib | Tau ThT inhib | TRb SRC2 PPI | Tau fluor counter | TR SRC2 fluor cs
Cc1ccc(CN2C(=O)CN(C3CCC(C)CC3)C(=O)C2c2ccc(F)cc2)cc1 (stereo not given) | -0.4% | 7.5% | -1.8% | 14.2% | -2.1%
O=C(O)CCCCCCCCCCC(=O)O | nt | nt | 6.5%[201 µM] | nt | 0.9%[201 µM]
C[C@@H]1CC2[C@@H]3C[C@H](F)C4=CC(=O)C(Cl)=C[C@]4(C)[C@@]3(F)[C@H](O)C[C@]2(C)[C@@]1(O)C(=O)CO (stereo not given in full) | nt | nt | -3.5% | nt | 1.7%
CC(/C=C1\SC(=S)N(C(C(=O)O)c2ccccc2)C1=O)=C\c1ccccc1 (stereo not given) | -13.5% | 31.6µM* | 2.7% | -12.9% | -3.3%
CCOC(=O)C1=C(C)NC(C)=C(C(=O)OC)C1c1cccc(Cl)c1Cl (stereo not given) | 6.9% | -13.8% | -1.0% | 14.1µM*[quencher] | -4.3%
Oc1ccc(N=Nc2ccc3c(c2)OCCO3)c(O)c1 | 4.9% | 3.16µM* | 8.8% | ? | -2.8%
N#CC1=C(N)N(c2ccc(F)cc2)C2=C(C1c1ccc(O)cc1)S(=O)(=O)CC2 (stereo not given) | ? | 15.8µM* | ? | ? | 44.7µM*[fluorescent]
CCOC(=O)C1=NN(c2ccccc2)C(=O)/C1=C\c1ccc(N(C)C)cc1 | 3.4% | ? | 1.0% | -28.9% | -2.9%
Cc1cc2c3c(c1)C(C)(c1ccccc1)CC(C)(C)N3C(=O)C21C(C#N)=C(N)OC2=C1C(=O)CC(C)(C)C2 (stereo not given) | 12.7% | -19.4% | -25.3% | -12.0% | 1.1%
O=C1NC(=S)S/C1=C\c1ccc(SCc2ccco2)o1 | ? | 4.47µM* | ? | ? | ?
Cc1cc(C)cc(NC(=O)c2cc(S(=O)(=O)N3CCOCC3)cn2C)c1 | -11.1% | 3.7% | -4.9% | 2.7% | -1.4%
Oc1ccc(NC(=S)N=Nc2c(O)[nH]c3ccccc23)cc1 | 4.0% | 14.1µM* | -1.4% | ? | -6.3%
CCc1ccc(-c2nc(SCC(=O)NCC3CCCO3)c(-c3ccc(F)cc3)[nH]2)cc1 (stereo not given) | 6.3% | -14.4% | -1.1% | ? | -2.6%
O=C1C(Cl)=C(NCCN2CCCCC2)C(=O)c2ccccc21 | -4.0% | 10µM* | 0.8% | ? | -1.1%
Cn1c(=O)n(C)c2cc(S(=O)(=O)N3CCOCC3)ccc21 | -2.8% | -4.9% | -14.8% | 2.6% | -1.9%
O=[N+]([O-])c1ccccc1S(=O)(=O)NCC1CCC(CNCC2CCc3ccccc3C2)CC1 (stereo not given) | 4.1% | -10.9% | -2.6% | -17.8% | -4.2%
O=C1NN(c2ccc(Cl)cc2)C(=O)/C1=C\c1ccc(-c2cccc(C(=O)O)c2)o1 | ? | 7.94µM* | 6.8% | 10µM*[quencher] | -25.6%
COn1c(C)c(C)c2c3nonc3ccc21 | ? | 14.1µM* | ? | ? | -1.0%
Cn1c(CNc2ccc(Cl)cc2)nc2ccccc21 | 1.9% | ? | 3.5% | -17.0% | 3.5%
COC1=C(c2ccccc2)C(=O)c2ccccc2C1=O | 2.7% | ? | 4.2% | -21.9% | -2.9%
COc1cccc(NC(=O)Nc2ccc3c(c2)N(C)C(=O)CS3)c1 | 2.1% | ? | 7.5% | 14.1µM*[quencher] | -7.0%
CC[C@H](C)C(N)C(=O)O (stereo not given in full) | nt | nt | 6.7% | nt | -0.9%
CCOC(=O)c1cc(CC)sc1NC(=O)COc1ccc2c(C)cc(=O)oc2c1 | 1.1% | -0.8% | 1.4% | 9.2% | -0.9%
O=C(/C(=C/c1ccc(Cl)cc1)c1nc2ccccc2[nH]1)c1cccs1 | ? | 15.8µM* | -11.3% | -28.6% | -5.2%
O=C1C(=Cc2cccs2)C(=O)c2ccccc21 | -2.5% | 3.9% | -2.1% | 4.0% | 0.6%
SMILES | Tau FP inhib | Tau ThT inhib | TRb SRC2 PPI | Tau fluor counter | TR SRC2 fluor cs
Cc1ccncc1C(=O)O | nt | nt | -5.4% | nt | 0.3%
Cc1ccc2c(c1)N/C(=C(\C=C(/Cl)[N+](=O)[O-])[N+](=O)[O-])N2 | -7.6% | 17.8µM* | 5.0% | ? | -10.6%
O=C(Nc1cc(Cl)cc(Cl)c1)c1ccc(F)c(S(=O)(=O)N2CCCC2)c1 | 14.1µM* | -4.6% | 9.1% | ? | -2.5%
O=C(O)CCC(=O)Nc1sc2c(c1C(=O)Nc1cccc3ccccc13)CCCCC2 | 9.0% | -3.2% | -3.9% | 5.9% | -0.9%
COc1ccc(-c2[nH]c3ccccc3c2SCCNC(=O)c2ccccc2)cc1 | 2.0% | -1.1% | 11.8% | -2.7% | -1.4%
CCCCC/C=C\C/C=C\CCCCCCCC(=O)OC | nt | nt | 4.9%[201 µM] | nt | 2.9%[201 µM]
Oc1ccc(N=Nc2ccc(Br)cc2)c(O)c1 | 2.1% | 3.55µM* | -5.8% | ? | -11.9%
CCOc1ccccc1CNc1nc2nc(C)c(CC(=O)OC)c(=O)n2[nH]1 | -2.3% | -5.9% | -10.3% | -8.2% | ?
Nc1nonc1N/N=C\c1ccccc1 | 13.4% | -4.1% | 0.7% | -13.3% | -3.5%
Cc1cccc(N=Nc2c(C)nn(-c3ccccc3)c2N)c1C | 7.6% | 7.08µM* | 5.9% | ? | -1.7%
CCCn1c(-c2ccc(F)cc2)nc2c(NCCCCN(CC)CC)nc(C)nc21 | 9.0% | -3.8% | -1.3% | -4.5% | 5.1%
N#C/C(=C\c1cc([N+](=O)[O-])c(N2CCOCC2)cc1N1CCOCC1)c1nc2ccccc2[nH]1 | 2.1% | 15.8µM* | -8.6% | ? | -4.3%
Cc1ccc(-c2cc3ncc4c(n3n2)-c2cc(C)ccc2OC4)cc1 | -9.7% | -17.7% | -0.5% | -12.1% | 1.6%
COC(=O)c1ccc2nc(C)c(C)nc2c1 | 0.3% | 2.8% | -2.0% | 3.1% | -4.4%
CCc1cc(C(c2ccc(F)cc2)N2CCOCC2)c(NC(=O)c2ccccc2)s1 (stereo not given) | -9.3% | 31.6µM* | -0.8% | ? | -3.8%
O=C(Nc1cc(Cl)cc(Cl)c1)c1cccc(OC(F)F)c1 | 20µM* | ? | -13.8% | ? | 0.5%
CC(C)OCCCn1c(=O)c2ccccc2n2c(-c3cc(Cl)ccc3O)nnc12 | 0.0% | 8.8% | -5.4% | -0.6% | -2.0%
CC(=O)C1=C(C)NC(SCC(=O)c2cc(Cl)ccc2Cl)=C(C#N)C1c1ccco1 (stereo not given) | ? | 28.2µM* | -10.7% | ? | 2.9%
O=C(Cn1c(-c2cccs2)cc2ccccc21)N1CCN(c2ccccc2F)CC1 | -2.5% | -0.9% | -27.1% | -6.8% | 100µM*[quencher]
C=C(C)COc1ccc(-c2[nH]ncc2Oc2ccccc2OC)c(O)c1 | ? | ? | -11.0% | 14.1µM*[quencher] | 0.8%
O=C1C2=CC[C@H]3C(=O)N(Cc4ccccc4)C(=O)[C@@H]3[C@@H]2[C@H](O)[C@@H]2O[C@H]12 | ? | ? | 4.2%[11.2 µM] | -17.7%[11.6 µM] | ?
Fc1ccc2[nH]c(-c3cccs3)cc2c1 | ? | ? | -0.3% | 11.2µM*[quencher] | -1.1%
